This is a sample that favours compounds with a hit; in the whole collection about 1.6% have one here.
KCNQ2 inh: inhibitors of rat KCNQ2 potassium channel | O88943 | CHO-K1 KCNQ2, FluxOR thallium flux, 20 min; hits give low values | B-score at 10 µM | 1.1% of 310,000 active;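 active = fluorescence ratio B-score at most minus 3 library SDs, with starting brightness B-score within 2 library SDs, cut at about -5.5 in these data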
Target sequence (O88943 whole entry, looked up): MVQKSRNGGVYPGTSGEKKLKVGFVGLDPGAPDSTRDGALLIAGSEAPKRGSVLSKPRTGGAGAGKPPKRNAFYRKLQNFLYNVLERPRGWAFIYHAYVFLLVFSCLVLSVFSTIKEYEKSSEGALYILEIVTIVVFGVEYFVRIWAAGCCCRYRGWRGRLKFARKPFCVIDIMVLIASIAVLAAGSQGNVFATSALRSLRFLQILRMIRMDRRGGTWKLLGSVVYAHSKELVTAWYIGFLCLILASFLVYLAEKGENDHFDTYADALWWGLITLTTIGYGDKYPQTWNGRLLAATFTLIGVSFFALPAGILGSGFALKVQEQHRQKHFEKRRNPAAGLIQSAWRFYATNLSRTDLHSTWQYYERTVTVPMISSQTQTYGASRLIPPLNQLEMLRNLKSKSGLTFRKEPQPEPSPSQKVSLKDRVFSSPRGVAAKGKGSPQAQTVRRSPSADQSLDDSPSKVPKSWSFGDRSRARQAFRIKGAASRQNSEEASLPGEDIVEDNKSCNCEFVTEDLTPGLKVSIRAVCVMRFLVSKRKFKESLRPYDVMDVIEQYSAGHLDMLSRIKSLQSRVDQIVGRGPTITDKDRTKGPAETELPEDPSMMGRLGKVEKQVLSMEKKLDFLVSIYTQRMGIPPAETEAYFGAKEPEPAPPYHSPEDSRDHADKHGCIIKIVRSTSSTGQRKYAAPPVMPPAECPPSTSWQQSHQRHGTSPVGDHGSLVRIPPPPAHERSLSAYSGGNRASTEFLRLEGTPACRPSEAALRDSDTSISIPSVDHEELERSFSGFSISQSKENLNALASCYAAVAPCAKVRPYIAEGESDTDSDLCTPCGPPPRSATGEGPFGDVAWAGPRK
KCNQ2 pot: enhances the rat KCNQ2 potassium channel; CHO-K1 KCNQ2, FluxOR thallium flux fluorescence; hits give high values; B-score at 10 µM; 0.54% of 310,000 active; AID 2239;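 active = fluorescence ratio B-score at least 3 SD of library B-scores, with initial fluorescence B-score within 3 of them, cut at about 5.3 in these data; same plate scores as AID 2156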;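 note: B-score of peak minus minimum over baseline fluorescence ratio after K+ and Tl+ stimulus; positive B-score means potentiation of KCNQ2 with more thallium influx and brighter signal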
Active calls of the source: *; i = inactive; / = not tested or not shown.

SMILES	KCNQ2 inh	KCNQ2 pot
Fc1cccc(CSc2ccc(-c3ccc4c(c3)OCO4)nn2)c1	i	/
CC(/C=C/C(=O)c1ccc(C)cc1)=C\c1ccccc1	i	/
CCOc1ccccc1C(=O)N[C@H](C(=O)OCc1cc(=O)oc2cc(C)ccc12)C(C)C	i	/
Cc1nc(NC(=O)CSc2nnc(-c3ccc4c(c3)OCO4)o2)c(Cl)cc1Cl	i	18*
Cc1cc(C)c(NC(=O)C2CCCCN2C)c(C)c1 (stereo not given)	i	/
Cc1cccc(N2CCN(C(=O)c3cc4c(=O)n(C)c5ccccc5c4n3C)CC2C)c1 (stereo not given)	-6.1*	-6.1
CCOC(=O)C1CCN(c2c(C(=O)c3ccccc3)cnc3ccc(Cl)cc23)CC1	-5.6*	-5.6
Cc1ccc(O)c(C(=O)CC(=O)c2cccc(F)c2)c1	i	1.6
CCc1ccc(N(C(=O)c2snc(C(N)=O)c2N)C(C(=O)NCC2CCCO2)c2ccco2)cc1 (stereo not given)	i	0.55
NC(=O)COC(=O)c1sc2ccccc2c1Cl	i	0.01
CC(C)(C)C1CCc2c(sc(NC(=O)c3cccs3)c2C(=O)N2CCCCC2)C1 (stereo not given)	-8.1*	-8.1
O=S(=O)(c1cccc(C(F)(F)F)c1)N1CCC(c2cc(-c3cccc4ccccc34)n[nH]2)CC1	-6.1*	-6.1
O=c1[nH]cc(N(CCO)CCO)c(=O)[nH]1	i	0.03
COC(=O)c1cc(NC(=O)c2cccc(C(F)(F)F)c2)c(=O)oc1C/C=N/OCc1cccc(Cl)c1Cl	-7.7*	-7.7
O=C(NCC(c1ccco1)N1CCc2ccccc2C1)c1ccccc1 (stereo not given)	i	/
CCN(C(=O)CCS(=O)(=O)c1ccc2c(c1)oc(=O)n2C)c1ccc(OC)cc1	i	2
Cc1ccc(S(=O)(=O)N2CCC(=O)N(C(COCc3ccc(C(F)(F)F)cc3)Cc3ccccc3)CC2)cc1 (stereo not given)	-6.1*	-6.1
O=C(COc1ccccc1)NC1CCN(Cc2ccccc2)CC1	i	/
COc1cccc(CNCC(O)(c2ccc(Cl)cc2)c2ccc(Cl)cc2)c1	i	/
N/C(=N\OC(=O)c1cccc2ccccc12)c1cccc([N+](=O)[O-])c1	i	0.82
Cc1ccc(S(=O)(=O)N2c3cc(C)ccc3OCC2C(C)(C)C)cc1 (stereo not given)	-6.2*	-6.2
COc1cccc(N2CCN(C(=O)c3cc4ccc(OC)cc4[nH]3)CC2)c1	i	1.2
CCCCCNC(=O)c1cccc(S(=O)(=O)N2CC3(C)CC2CC(C)(C)C3)c1 (stereo not given)	i	2.2
O=C(CNC(c1ccccc1)c1ccccc1)Nc1ccccc1-c1ccccc1	-6.3*	-6.3
CCOC(=O)c1c(C)oc2ccc(O)c(CN(C)C)c12	i	0.06
SMILES	KCNQ2 inh	KCNQ2 pot
Cc1cccc(/C(N)=N/OC(=O)c2cccc3ccccc23)c1	-5.7*	-5.7
N#Cc1ccccc1NC(=O)COC(=O)CCc1ccccc1	i	/
CCCCCCCCNc1nc(Cl)nc(NCc2ccco2)n1	i	0.34
Cc1ccnc(NC(=O)CCC(=O)N(CC(=O)NCc2ccc(F)cc2)Cc2ccccc2)c1	i	0.94
CCOC(=O)c1c(C)n(CCNC(C)=O)c2ccc(OC)cc12	i	/
Cc1ccc(C(=O)CC(=O)c2ccccc2)cc1	i	1.3
Cc1nn(-c2ccccc2)c2c1C(c1ccc(Cl)cc1)N(c1ccccc1)C(=O)N2 (stereo not given)	-7.6*	-7.6
Cc1ccc(/C=C/C(=O)c2ccccc2O)cc1	i	/
COc1ccc(CC(=O)Nc2cccc(/C(C)=N/NC(=O)c3cccc([N+](=O)[O-])c3)c2)cc1	-6*	-6
Cc1[nH]n(-c2ncc(-c3ccccc3)s2)c(=O)c1C(c1ccc(Cl)cc1)C(C#N)C#N (stereo not given)	-7.2*	-7.2
NC(=O)c1ccccc1NC(=O)CC12CC3CC(CC(Br)(C3)C1)C2	i	1.1
CS(=O)(=O)c1ccc(-n2nnc3ccccc32)c([N+](=O)[O-])c1	i	/
Cc1oc(-c2ccccc2F)nc1CN1CCC(C(=O)NC2CCCc3ccccc32)CC1 (stereo not given)	-7.3*	-7.3
O=C1NC(NS(=O)(=O)c2ccccc2)(C(F)(F)F)C(=O)N1Cc1ccccc1 (stereo not given)	i	0.64
Cc1ccc(CNC(=O)c2ccccc2NC(=O)CN2CC(C)OC(C)C2)cc1 (stereo not given)	i	0.03
CCOc1ccc(OCC)c(NC(=O)CN2CCN(CC(=O)NC(C)C)CC2)c1	i	0.11
Cc1ccc(Nc2nc(CSc3n[nH]c(N)n3)cs2)cc1	i	/
O=C(c1ccc(C(F)(F)F)cc1)C1CCCN(C(=O)CN2CCCC2=O)C1 (stereo not given)	i	0.37
Cc1ccc(C23CCC(=O)N2C(C(=O)O)CS3)c(C)c1 (stereo not given)	i	/
CC1=Nc2ccccc2/C1=C/c1nc(-c2ccc(C)s2)oc1O	i	/
O=[N+]([O-])c1c(Nc2ccccn2)cc(Cl)c2nonc12	-11*	-11
O=C(CSc1nnc(Cc2cccs2)n1C1CCCCC1)N1CCCc2ccccc21	-6.5*	-6.5
N/C(=N\OC(=O)c1csnn1)c1ccc(C(F)(F)F)cc1	i	/
COC(=O)C1=C[C@@H](C(=O)OC)[C@@H]2C3=C(C(=O)C2(C)C)[C@H](c2ccccc2)[C@@H]2C(=O)N(C)C(=O)[C@@H]2[C@@H]3C1	i	/
Cc1cc(CC(=O)O)c2oc(-c3ccoc3)cc(=O)c2c1	i	0.03
SMILES	KCNQ2 inh	KCNQ2 pot
Cc1ccc(OCC(=O)N2N=C(c3ccc(Cl)cc3)CC2c2ccco2)c([N+](=O)[O-])n1 (stereo not given)	-8.3*	-8.3
CCc1ccccc1NC(=O)C1CCN(C(=O)N2CCOc3ccccc32)CC1	i	0.06
CC1(C)C(C=C(Cl)Cl)C1C(=O)N1CCN(c2ccccc2)CC1 (stereo not given)	-5.7*	-5.7
Cc1cccc(-n2cc(-c3ccccc3)c3c(N4CCOCC4)ncnc32)c1	-6.7*	-6.7
Cc1ccc(NCC(=O)N/N=C/c2c[nH]c3ccccc23)cc1	i	/
Cc1cc(C)n(CCNC(=O)c2ccc3c(c2)OCO3)n1	i	/
O=S(=O)(Nc1c(S(=O)(=O)c2ccccc2)c2nc3ccccc3nc2n1C1CCCCC1)c1ccccc1	-6.2*	-6.2
CCOc1ccc(/C=C2/SC(=O)NC2=S)cc1	i	26*
CC1(c2ccccc2)NC(=O)N(CC(=O)Nc2nnc(C3CC3)s2)C1=O (stereo not given)	i	/
CC1CCCN(C(C(=O)Nc2ccc3c(c2)OCO3)c2ccccc2)C1 (stereo not given)	-5.7*	-5.7
CCOC(=O)Cn1nc(-c2ccccc2)c2cnc3ccc(CC)cc3c21	i	/
CC(=O)Nc1ccc(C2NC(=O)CCC2[N+](=O)[O-])cc1 (stereo not given)	i	0.25
C=CCOc1ccc(/C=C2\SC(N3CCCCC3)=NC2=O)cc1	i	1.2
COC(=O)C1=NNC2(C)C(=O)N(c3ccc(C)cc3)C(=O)C12 (stereo not given)	i	0.45
C(=C1/CCCC2=C1Nc1ncnn1C2c1ccccc1)/c1ccccc1 (stereo not given)	-6.5*	-6.5
CC1C(=O)N2CCCc3cc(NC(=O)C(=O)NCc4ccccn4)cc1c32 (stereo not given)	i	0.58
C=CCN(c1nc(C)cc(OC)n1)S(=O)(=O)c1ccc(C)cc1	i	/
CN(C)S(=O)(=O)n1cc(/C=C(\NC(=O)c2ccccc2F)C(=O)N2CCCC2)c2ccccc21	i	0.05
CC1(C)Cc2c(C#N)c(N3CCCC3)nc(-c3ccco3)c2CO1	-9.1*	-9.1
CC1=C(/C=C/C(C)=C/C=C/C(C)=C\C(=O)O)C(C)(C)CCC1	-7.7*	-7.7
COc1ccc(NC(=S)N2CCC(C(O)(c3ccccc3)c3ccccc3)CC2)cc1	i	6.7*
CC(=O)Nc1ccc(NC(=O)C(C)OC(=O)c2ccc3[nH]c(C)c(C)c3c2)cc1 (stereo not given)	i	/
